This is an account of results in PubChem BioAssay (NCI).

About 83,000 compounds went through this panel and 20% of them were active in at least one assay; those are over-represented in the sample as a whole.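 48-hour exposure, single concentration, 96-well plates; percent growth endpoint where 0 means no net growth. Active: below 10.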 Calls of active or inactive are those of the source.

For the assay, the system named is HL-60(TB) leukemia. Description: NCI-60 one-dose screen, 48 h (100 = growth as untreated, 0 = no growth, -100 = all killed). Particulars: 10 µM unless noted.
Regarding `C=C1CC[C@H](C(C)C)[C@@H]2[C@H]1[C@H]1CC(=C)[C@@H](O)CC[C@@](C)(O)[C@@H]2O1`, the growth is 103% (inactive).

In the case of `O=C1CCCC=CC[C@H]2C=C(Cl)C(=O)C2=CC[C@H](CCCCC(F)(F)F)OC(=O)CCCC=CC[C@H]2C=C(Cl)C(=O)C2=CC[C@H](CCCCC(F)(F)F)OC(=O)CCCC=CC[C@H]2C=C(Cl)C(=O)C2=CC[C@H](CCCCC(F)(F)F)O1`, the growth is 27.6% [6.25 µM] (inactive).

Take `CC(=O)Nc1cc(C(c2ccccc2)c2ccccc2)cc(C(c2ccccc2)c2ccccc2)c1C`: the growth was 53.1% (inactive).

`CCCCCCCCN(CCO)CCCCCCCC`: the growth is 100% (inactive).

For the compound `C[Si](C)(C)Cc1ccccc1`, the growth is 125% (inactive).

`CCCC(C)c1ccc(OCCCCCCN2CCNCC2)cc1` (stereo not given): the growth was -44.9% (active).

Consider `Cc1ccc2cnc(N)c(C#Cc3cc(C(=O)Nc4ccc(CN5CCN(C)CC5)c(C(F)(F)F)c4)cnc3C)c2c1`, for which the growth was 30% (inactive).

As for `c1ccc2[nH]c(-c3ccc(-c4nccc5c4[nH]c4ccccc45)cc3)nc2c1`, the growth is -42.1% (active).

As for `Cc1c(NC(=O)OC[C@@H]2COCCN2)cn2ncnc(Nc3ccc4c(cnn4Cc4cccc(F)c4)c3)c12`, the growth was -25.6% (active).

As for `NC(=Nc1nc(-c2ccccn2)cc2ccccc12)c1ccccn1`, the growth is -30.6% (active).

In the case of `COc1ccc([N+](=O)[O-])c(S(=O)(=O)c2ccc(Cl)cc2)n1`, the growth is 38.2% (inactive).

Turning to `N=C(N)c1ccc(-c2ccc(-c3cc(Cl)cc(Cl)c3)o2)nc1`, the growth is -74.7% (active).

As to `CCOC(=O)c1c(-c2ccc(O)cc2)c(C#N)c2c(C#N)c(N)nn2c1N`, the growth is 22.5% (inactive).

`COC(=O)c1nc(=S)[nH]c(C(=O)OC)c1C(=O)c1ccc2ccccc2c1`: the growth was 122% (inactive).

In the case of `O=C(CCOCCNC(=O)COc1ccc2c(c1)OCC(c1ccc(F)cc1)C2=O)NCCCC(O)(P(=O)(O)O)P(=O)(O)O` (stereo not given), the growth was 104% (inactive).

As for `O=[N+]([O-])C1=C(c2ccccc2)SC=C(c2ccccc2)S1`, the growth was 70.9% (inactive).

Regarding `CON=C1C[C@]2(C[C@@H]3C[C@@H](C/C=C(\C)C[C@@H](C)/C=C/C=C4\CO[C@@H]5[C@H](O)C(C)=C[C@@H](C(=O)O3)[C@]45O)O2)O[C@H](/C(C)=C/C(C)C)[C@H]1C`, the growth is -43.6% (active).

On to `N#Cc1cnc2cc(OC[C@@H](O)CO)c(NC(=O)CC3CSSC3)cc2c1Nc1ccc(OCc2cccc(F)c2)c(Cl)c1`, for which the growth is -56.4% (active).

In the case of `Cc1cc(=O)n2n1-c1ccc(Cl)cc1NC(=O)C2`, the growth was 101% (inactive).

In the case of `CN(C)CCCNc1c2ccccc2nc2ccccc12`, the growth is 72.8% (inactive).

Turning to `COc1ccc2[nH]cc(-c3nc(-c4cn(C)c5ccncc45)cs3)c2c1`, the growth was 82.3% (inactive).

In the case of `C/C(=N\O)c1ccc(NC(=O)CSc2nnc(-c3cc(-c4ccc(S(C)(=O)=O)cc4)nc4ccccc34)n2-c2ccccc2)cc1`, the growth is 84% (inactive).

For `CN1C(=O)N(C)C2Nn3c(s/c(=C\c4ccccc4)c3=O)=NC21` (stereo not given), the growth is 95.2% (inactive).

In the case of `CS(=O)(=O)c1ccc(-c2cc3c(oc2=O)-c2ccccc2OC3O)cc1` (stereo not given), the growth was 93.5% (inactive).

With `COc1cc2oc(-c3cccc(C(=O)Nc4ccc(Cl)cc4)c3)cc(=O)c2c(O)c1OC`, the growth is 85.6% (inactive).

Take `CCN1C(=O)N(CC)C2C1NN=c1s/c(=C\c3ccccn3)c(=O)n12` (stereo not given): the growth is -22.5% (active).

For `O=c1[nH]ccc2nc(N3CCC(O)CC3)nc(Nc3cccc(C(F)(F)F)c3)c12`, the growth was 29.6% (inactive).

Consider `Brc1ccc2c(c1)-c1ccccc1C1=NCCN12`, for which the growth is 18.2% (inactive).

Take `O=C1C=Cc2ccccc2/C1=C/c1[nH]c(=O)[nH]c1O`: the growth is 43.3% (inactive).

`COc1ccccc1N1C(=O)/C(=C/C2=Cc3ccccc3OC2)SC1=S`: the growth was 92.9% (inactive).

On to `CC/C(=N\N=C(/CC)c1ccc(Br)cc1)c1ccc(Br)cc1`, for which the growth is 124% (inactive).

Turning to `CCCCOP(=O)(OCCCC)C(C(=O)OCC)C(CC(=O)OCC)C(=O)OCC` (stereo not given), the growth was 102% (inactive).

Regarding `COc1ccc2c(c1)N(CCO)C1=C(C(=O)OC1)C2c1cccc(Br)c1` (stereo not given), the growth was -26.3% (active).

As for `CCCCCCOc1ccc(/C=N/Nc2cc(C)nc3ccc(Cl)cc23)cc1`, the growth is 8.19% (active).

Take `Cn1c2ccccc2c2c3c(c4c5ccccc5n(CCCCCC#N)c4c21)C(=O)N(O)C3=O`: the growth is -22.3% (active).

In the case of `Cc1ccc(C(=O)c2ccc(CC(=O)N=Nc3c(O)[nH]c4ccc(Br)cc34)n2C)cc1`, the growth is 89.4% (inactive).

In the case of `CCOC(=O)CNC(=O)Sc1ccc(C(C)(C)C)cc1`, the growth is 64.4% (inactive).

Regarding `Fc1cc(-c2nnc3sc(-c4ccc(Cl)cc4Cl)nn23)c(Cl)cc1Cl`, the growth was 161% (inactive).

On to `COc1cc2c3c(n(C)c(=O)c2cc1OC)-c1cc2c(cc1C3=O)OCO2`, for which the growth is 73.6% (inactive).

On to `Nc1ncnc2c1ncn2C1(CO)OCC(O)C(O)C1O` (stereo not given), for which the growth was 95.9% (inactive).
